# Columns and labels:
# Assay in all cases: PBM; 200 nM protein, PBS
# Conditions in all cases: dsDNA, one strand shown
# HOXB9 [1] = target: HOXB9 (Homo sapiens, UniProt P17482 171-250)
# HOXB9 [2] = target: HOXB9 (Homo sapiens, UniProt P17482 171-250, R186Q)
# PRRX1 = PRRX1 (Homo sapiens, UniProt P54821 80-166, F113S)
# SHOX = SHOX (Homo sapiens, UniProt O15266 103-189, R173C)
# HOXB6 [3] = target: HOXB6 (Homo sapiens, UniProt P17509 132-218, K202E)
# HOXB6 [4] = target: HOXB6 (Homo sapiens, UniProt P17509 132-218)
# HOXA2 [5] = target: HOXA2 (Homo sapiens, UniProt O43364 129-215, R185T)
# HOXA2 [6] = target: HOXA2 (Homo sapiens, UniProt O43364 129-215, R185K)
# HOXA2 [7] = target: HOXA2 (Homo sapiens, UniProt O43364 129-215, Y150S)
# HOXA2 [8] = target: HOXA2 (Homo sapiens, UniProt O43364 129-215)
# HESX1 [9] = target: HESX1 (Homo sapiens, UniProt Q9UBX0 95-180, R165K)
# HESX1 [10] = target: HESX1 (Homo sapiens, UniProt Q9UBX0 95-180)
# HESX1 [11] = target: HESX1 (Homo sapiens, UniProt Q9UBX0 95-180, F115L)
# MSX2 [12] = target: MSX2 (Homo sapiens, UniProt P35548 130-214, R199I)
# MSX2 [13] = target: MSX2 (Homo sapiens, UniProt P35548 130-214)
# PROP1 [14] = target: PROP1 (Homo sapiens, UniProt O75360 56-141)
# PROP1 [15] = target: PROP1 (Homo sapiens, UniProt O75360 56-141, R99H)
# PROP1 [16] = target: PROP1 (Homo sapiens, UniProt O75360 56-141, F88S)
# MSX2 [17] = target: MSX2 (Homo sapiens, UniProt P35548 130-214, F161Y)
# VAX1 = VAX1 (Homo sapiens, UniProt Q5SQQ9 86-172, K157R)
# Sequence of VAX1 (Q5SQQ9 86-172 K157R): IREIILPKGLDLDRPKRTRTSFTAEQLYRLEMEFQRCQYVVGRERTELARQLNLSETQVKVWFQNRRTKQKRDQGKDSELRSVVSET
# Sequence of MSX2 (Homo sapiens, UniProt P35548 130-214, F161Y) (P35548 130-214 F161Y): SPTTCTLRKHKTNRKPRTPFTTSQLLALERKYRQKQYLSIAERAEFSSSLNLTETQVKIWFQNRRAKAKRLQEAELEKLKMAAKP
# Sequence of MSX2 (Homo sapiens, UniProt P35548 130-214, R199I) (P35548 130-214 R199I): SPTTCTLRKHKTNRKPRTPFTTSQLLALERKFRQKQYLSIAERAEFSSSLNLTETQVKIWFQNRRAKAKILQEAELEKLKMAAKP
# Sequence of HOXB6 (Homo sapiens, UniProt P17509 132-218) (P17509 132-218): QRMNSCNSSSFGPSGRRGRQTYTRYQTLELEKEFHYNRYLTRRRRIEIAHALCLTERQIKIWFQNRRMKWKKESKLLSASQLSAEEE
# Sequence of HOXB9 (Homo sapiens, UniProt P17482 171-250, R186Q) (P17482 171-250 R186Q): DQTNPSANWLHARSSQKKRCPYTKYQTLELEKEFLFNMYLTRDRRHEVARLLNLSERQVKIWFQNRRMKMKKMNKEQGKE
# Sequence of HOXA2 (Homo sapiens, UniProt O43364 129-215, R185K) (O43364 129-215 R185K): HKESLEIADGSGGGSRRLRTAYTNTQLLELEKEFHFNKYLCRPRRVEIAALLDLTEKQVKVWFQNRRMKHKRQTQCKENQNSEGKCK
# Sequence of HOXB9 (Homo sapiens, UniProt P17482 171-250) (P17482 171-250): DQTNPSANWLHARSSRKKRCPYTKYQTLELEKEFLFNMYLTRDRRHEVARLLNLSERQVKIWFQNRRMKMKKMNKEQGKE
# Sequence of PRRX1 (P54821 80-166 F113S): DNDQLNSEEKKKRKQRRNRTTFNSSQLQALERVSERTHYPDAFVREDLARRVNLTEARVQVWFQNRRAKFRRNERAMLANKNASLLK
# Sequence of SHOX (O15266 103-189 R173C): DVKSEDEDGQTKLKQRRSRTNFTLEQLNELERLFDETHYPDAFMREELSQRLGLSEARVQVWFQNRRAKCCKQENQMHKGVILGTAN
# Sequence of MSX2 (Homo sapiens, UniProt P35548 130-214) (P35548 130-214): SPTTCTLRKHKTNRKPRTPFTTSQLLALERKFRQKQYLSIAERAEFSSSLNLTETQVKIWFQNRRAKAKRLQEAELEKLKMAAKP
# Sequence of HOXA2 (Homo sapiens, UniProt O43364 129-215) (O43364 129-215): as the sequence (O43364 129-215 R185K) above, with K57R counted along it
# Sequence of HOXA2 (Homo sapiens, UniProt O43364 129-215, Y150S) (O43364 129-215 Y150S): as the sequence (O43364 129-215 R185K) above, with Y22S, K57R counted along it
# Sequence of HOXA2 (Homo sapiens, UniProt O43364 129-215, R185T) (O43364 129-215 R185T): as the sequence (O43364 129-215 R185K) above, with K57T counted along it
# Sequence of HOXB6 (Homo sapiens, UniProt P17509 132-218, K202E) (P17509 132-218 K202E): as the sequence (P17509 132-218) above, with K71E counted along it
# Sequence of HESX1 (Homo sapiens, UniProt Q9UBX0 95-180, F115L) (Q9UBX0 95-180 F115L): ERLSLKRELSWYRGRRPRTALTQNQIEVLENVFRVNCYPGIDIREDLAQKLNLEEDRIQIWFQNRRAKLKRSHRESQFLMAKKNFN
# Sequence of HESX1 (Homo sapiens, UniProt Q9UBX0 95-180) (Q9UBX0 95-180): as the sequence (Q9UBX0 95-180 F115L) above, with L21F counted along it
# Sequence of HESX1 (Homo sapiens, UniProt Q9UBX0 95-180, R165K) (Q9UBX0 95-180 R165K): as the sequence (Q9UBX0 95-180 F115L) above, with L21F, R71K counted along it
# Sequence of PROP1 (Homo sapiens, UniProt O75360 56-141, R99H) (O75360 56-141 R99H): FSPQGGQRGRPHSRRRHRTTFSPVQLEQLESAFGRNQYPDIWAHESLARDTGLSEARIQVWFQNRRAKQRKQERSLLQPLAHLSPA
# Sequence of PROP1 (Homo sapiens, UniProt O75360 56-141, F88S) (O75360 56-141 F88S): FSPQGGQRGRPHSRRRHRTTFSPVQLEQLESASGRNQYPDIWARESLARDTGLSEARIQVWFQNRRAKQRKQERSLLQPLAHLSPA
# Sequence of PROP1 (Homo sapiens, UniProt O75360 56-141) (O75360 56-141): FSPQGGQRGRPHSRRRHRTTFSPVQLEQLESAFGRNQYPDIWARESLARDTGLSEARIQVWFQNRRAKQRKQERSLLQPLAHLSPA
sequence,measurement,setting,value
GCCACTTA,binding signal,HOXB9 [1],"10.1 upbm affinity estimate (log intensity, higher = more binding, comparable within an allelic series)"
same,binding signal,HOXB9 [2],"10 upbm affinity estimate (log intensity, higher = more binding, comparable within an allelic series)"
ACGCGCAG,binding signal,PRRX1,"9.07 upbm affinity estimate (log intensity, higher = more binding, comparable within an allelic series)"
same,binding signal,SHOX,"7.17 upbm affinity estimate (log intensity, higher = more binding, comparable within an allelic series)"
CGGACCCG,binding signal,HOXB6 [3],"8.97 upbm affinity estimate (log intensity, higher = more binding, comparable within an allelic series)"
same,binding signal,HOXB6 [4],"9 upbm affinity estimate (log intensity, higher = more binding, comparable within an allelic series)"
ACCAGCTG,binding signal,SHOX,"7.03 upbm affinity estimate (log intensity, higher = more binding, comparable within an allelic series)"
CCAGGCCG,binding signal,HOXA2 [5],"7.21 upbm affinity estimate (log intensity, higher = more binding, comparable within an allelic series)"
same,binding signal,HOXA2 [6],"10.2 upbm affinity estimate (log intensity, higher = more binding, comparable within an allelic series)"
same,binding signal,HOXA2 [7],"10.3 upbm affinity estimate (log intensity, higher = more binding, comparable within an allelic series)"
same,binding signal,HOXA2 [8],"7.17 upbm affinity estimate (log intensity, higher = more binding, comparable within an allelic series)"
CCGGAGCC,binding signal,HOXB6 [3],"8.96 upbm affinity estimate (log intensity, higher = more binding, comparable within an allelic series)"
same,binding signal,HOXB6 [4],"8.93 upbm affinity estimate (log intensity, higher = more binding, comparable within an allelic series)"
CTTCCGTC,binding signal,HESX1 [9],"6.54 upbm affinity estimate (log intensity, higher = more binding, comparable within an allelic series)"
same,binding signal,HESX1 [10],"6.45 upbm affinity estimate (log intensity, higher = more binding, comparable within an allelic series)"
same,binding signal,HESX1 [11],"6.61 upbm affinity estimate (log intensity, higher = more binding, comparable within an allelic series)"
ACCCGGGC,binding signal,SHOX,"7.15 upbm affinity estimate (log intensity, higher = more binding, comparable within an allelic series)"
CTAATTGC,binding signal,HESX1 [9],"12.3 upbm affinity estimate (log intensity, higher = more binding, comparable within an allelic series)"
same,binding signal,HOXB6 [3],"9.81 upbm affinity estimate (log intensity, higher = more binding, comparable within an allelic series)"
same,binding signal,HESX1 [10],"12.5 upbm affinity estimate (log intensity, higher = more binding, comparable within an allelic series)"
same,binding signal,HOXA2 [5],"13.1 upbm affinity estimate (log intensity, higher = more binding, comparable within an allelic series)"
same,binding signal,MSX2 [12],"13 upbm affinity estimate (log intensity, higher = more binding, comparable within an allelic series)"
same,binding signal,SHOX,"9.34 upbm affinity estimate (log intensity, higher = more binding, comparable within an allelic series)"
same,binding signal,HOXA2 [6],"13.5 upbm affinity estimate (log intensity, higher = more binding, comparable within an allelic series)"
same,binding signal,MSX2 [13],"14 upbm affinity estimate (log intensity, higher = more binding, comparable within an allelic series)"
same,binding signal,PROP1 [14],"11.2 upbm affinity estimate (log intensity, higher = more binding, comparable within an allelic series)"
same,binding signal,PROP1 [15],"11.5 upbm affinity estimate (log intensity, higher = more binding, comparable within an allelic series)"
same,binding signal,PROP1 [16],"7.41 upbm affinity estimate (log intensity, higher = more binding, comparable within an allelic series)"
same,binding signal,MSX2 [17],"13.6 upbm affinity estimate (log intensity, higher = more binding, comparable within an allelic series)"
same,binding signal,HESX1 [11],"7.52 upbm affinity estimate (log intensity, higher = more binding, comparable within an allelic series)"
same,binding signal,HOXA2 [7],"10.7 upbm affinity estimate (log intensity, higher = more binding, comparable within an allelic series)"
same,binding signal,HOXA2 [8],"12.6 upbm affinity estimate (log intensity, higher = more binding, comparable within an allelic series)"
same,binding signal,VAX1,"12.8 upbm affinity estimate (log intensity, higher = more binding, comparable within an allelic series)"
same,binding signal,HOXB6 [4],"11.8 upbm affinity estimate (log intensity, higher = more binding, comparable within an allelic series)"
CACGGGCC,binding signal,HOXA2 [5],"6.97 upbm affinity estimate (log intensity, higher = more binding, comparable within an allelic series)"
same,binding signal,MSX2 [12],"9.44 upbm affinity estimate (log intensity, higher = more binding, comparable within an allelic series)"
same,binding signal,HOXA2 [6],"10.1 upbm affinity estimate (log intensity, higher = more binding, comparable within an allelic series)"
same,binding signal,MSX2 [13],"9.39 upbm affinity estimate (log intensity, higher = more binding, comparable within an allelic series)"
same,binding signal,MSX2 [17],"9.46 upbm affinity estimate (log intensity, higher = more binding, comparable within an allelic series)"
same,binding signal,HOXA2 [7],"10.3 upbm affinity estimate (log intensity, higher = more binding, comparable within an allelic series)"
same,binding signal,HOXA2 [8],"6.84 upbm affinity estimate (log intensity, higher = more binding, comparable within an allelic series)"
CTGGCCAG,binding signal,MSX2 [12],"9.71 upbm affinity estimate (log intensity, higher = more binding, comparable within an allelic series)"
same,binding signal,MSX2 [13],"9.79 upbm affinity estimate (log intensity, higher = more binding, comparable within an allelic series)"
same,binding signal,MSX2 [17],"9.83 upbm affinity estimate (log intensity, higher = more binding, comparable within an allelic series)"
CCGGTGGC,binding signal,MSX2 [12],"9.47 upbm affinity estimate (log intensity, higher = more binding, comparable within an allelic series)"
same,binding signal,MSX2 [13],"9.56 upbm affinity estimate (log intensity, higher = more binding, comparable within an allelic series)"
same,binding signal,MSX2 [17],"9.58 upbm affinity estimate (log intensity, higher = more binding, comparable within an allelic series)"
same,binding signal,VAX1,"7.27 upbm affinity estimate (log intensity, higher = more binding, comparable within an allelic series)"
CGTGCACG,binding signal,PRRX1,"9.62 upbm affinity estimate (log intensity, higher = more binding, comparable within an allelic series)"
same,binding signal,HOXB9 [1],"8.75 upbm affinity estimate (log intensity, higher = more binding, comparable within an allelic series)"
same,binding signal,HOXB9 [2],"8.57 upbm affinity estimate (log intensity, higher = more binding, comparable within an allelic series)"
CATGCGCC,binding signal,HOXB9 [1],"8.56 upbm affinity estimate (log intensity, higher = more binding, comparable within an allelic series)"
same,binding signal,HOXB9 [2],"8.56 upbm affinity estimate (log intensity, higher = more binding, comparable within an allelic series)"
CCAGCCAG,binding signal,HOXB9 [1],"8.34 upbm affinity estimate (log intensity, higher = more binding, comparable within an allelic series)"
same,binding signal,HOXB9 [2],"8.39 upbm affinity estimate (log intensity, higher = more binding, comparable within an allelic series)"
ATAATGGG,binding signal,HOXB6 [3],"9.9 upbm affinity estimate (log intensity, higher = more binding, comparable within an allelic series)"
same,binding signal,HOXB6 [4],"11.8 upbm affinity estimate (log intensity, higher = more binding, comparable within an allelic series)"
GCGACGCC,binding signal,HOXA2 [5],"7.22 upbm affinity estimate (log intensity, higher = more binding, comparable within an allelic series)"
same,binding signal,HOXA2 [6],"10.4 upbm affinity estimate (log intensity, higher = more binding, comparable within an allelic series)"
same,binding signal,HOXA2 [7],"10.6 upbm affinity estimate (log intensity, higher = more binding, comparable within an allelic series)"
same,binding signal,HOXA2 [8],"7.31 upbm affinity estimate (log intensity, higher = more binding, comparable within an allelic series)"
same,binding signal,VAX1,"7.22 upbm affinity estimate (log intensity, higher = more binding, comparable within an allelic series)"
AGCCGACA,binding signal,PRRX1,"9.45 upbm affinity estimate (log intensity, higher = more binding, comparable within an allelic series)"

# Reference: PMC11006913
